These results are taken from the supplement of paper PMC10011410.

This test relates to AmpC beta-lactamase (E. coli). Kind of test: AmpC inhibition relative to DMSO; higher = more inhibition. The procedure:
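Aggregation counter-screen: inhibition of E. coli AmpC beta-lactamase (5 nM, nitrocefin substrate, 50 mM sodium phosphate pH 7.0, RT, 5 min) by KAT inhibitors at 4, 11, 33 and 100 uM, with or without 0.01% Triton X-100. Percent inhibition is relative to DMSO controls. Four technical replicates.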

Where [1] appears, read: 4 µM, detergent: 0.01% Triton X-100.
[2] abbreviates: 11 µM, detergent: 0.01% Triton X-100.
Where [3] appears, read: 33 µM, detergent: 0.01% Triton X-100.
Where [4] appears, read: 100 µM, detergent: 0.01% Triton X-100.
[5] abbreviates: 100 µM, detergent: no detergent.

± gives the standard deviation of the averaged measurements.

As for `Cc1cc2c(C(C)C)c(O)c(O)c(C=O)c2c(O)c1-c1c(C)cc2c(C(C)C)c(O)c(O)c(C=O)c2c1O`, the AmpC inhibition reads like this: under setting [1], -0.343 ± 1.1%; (4 µM, detergent: no detergent) 0.793 ± 12%; under setting [2], 4.76 ± 2.2%; (11 µM, detergent: no detergent) -3.81 ± 3.7%; under setting [3], -3 ± 5.7%; (33 µM, detergent: no detergent) -7.04 ± 18%. The AmpC inhibition runs as follows: under setting [4], 6.4 ± 5.5%; under setting [5], 32.1 ± 2.7%.

Turning to `O=C(/C(C(N1CC2=CC=CC=C2)=O)=C/C3=C(C)C=C(O)C=C3C)N(CC4=CC=CC=C4)C1=O`, the AmpC inhibition is, setting by setting: under setting [1], 4.49 ± 6.9%; (4 µM, detergent: no detergent) 2.08 ± 1.8%; under setting [2], 3.45 ± 13%; (11 µM, detergent: no detergent) 29.6 ± 8.8%; under setting [3], 10.9 ± 3.2%; (33 µM, detergent: no detergent) 65.9 ± 6.2%. Further, the AmpC inhibition under setting [4] was determined as 14.8 ± 0.9% and the AmpC inhibition under setting [5] worked out at 84.9 ± 8.3%.

Consider `CC(=O)c1c(O)c(C)c(O)c(Cc2c(O)c3c(c(C(=O)C=Cc4ccccc4)c2O)OC(C)(C)C=C3)c1O`, for which the AmpC inhibition was 0.746 ± 2.2% under setting [1]; 3.59 ± 4.4% (4 µM, detergent: no detergent); 5.76 ± 7.3% under setting [2]; 41 ± 3.5% (11 µM, detergent: no detergent); -0.691 ± 4% under setting [3]; 73.8 ± 1.6% (33 µM, detergent: no detergent). Further, the AmpC inhibition by setting is: under setting [4], 7.83 ± 5.4%; under setting [5], 82.1 ± 1.2%.
